PubChem BioAssay (Tox21)
Values without a mark were called inactive. Inconclusive results are not listed. Where a call stands in place of a potency, no number is given. The source made the active and inactive calls. Unless noted, calls come from the whole dose curve; as a rule, active = well fitted curve in the direction sought with a large enough effect in the repeat runs; inconclusive = weak or mixed curves; inactive = no such curve, though single readings can be large; an effect the other way counts as inactive or inconclusive.

Columns and labels:
[1] = qHTS assay to identify small molecule agonists of the estrogen receptor alpha (ER-alpha) signaling pathway in the presence of an antagonist - cell viability counter screen (AID 1259386);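 note: series mostly up to about 92 µM; cells exposed to compounds for 22 h at 37 °C before the viability read; nearly all actives have a fitted effect of over 30% in size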
How it was run: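 Read-out: CellTiter-Fluor fluorescence after 1hr reagent incubation, measured in the same wells as the luciferase readout. VM7Luc4E2 cells were exposed to 15 compound concentrations with 10.0nM ICI-182,780 for 22hr at 37C.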

[2] = biological target: Progesterone receptor (Homo sapiens) (UniProt P06401); test: qHTS assay to identify small molecule agonists of the progesterone receptor (PR) signaling pathway (AID 1346784; calls by dose curve; note: nearly all actives have a fitted effect of over 30% in size)
Progesterone receptor (Homo sapiens), sequence (P06401 whole entry, looked up): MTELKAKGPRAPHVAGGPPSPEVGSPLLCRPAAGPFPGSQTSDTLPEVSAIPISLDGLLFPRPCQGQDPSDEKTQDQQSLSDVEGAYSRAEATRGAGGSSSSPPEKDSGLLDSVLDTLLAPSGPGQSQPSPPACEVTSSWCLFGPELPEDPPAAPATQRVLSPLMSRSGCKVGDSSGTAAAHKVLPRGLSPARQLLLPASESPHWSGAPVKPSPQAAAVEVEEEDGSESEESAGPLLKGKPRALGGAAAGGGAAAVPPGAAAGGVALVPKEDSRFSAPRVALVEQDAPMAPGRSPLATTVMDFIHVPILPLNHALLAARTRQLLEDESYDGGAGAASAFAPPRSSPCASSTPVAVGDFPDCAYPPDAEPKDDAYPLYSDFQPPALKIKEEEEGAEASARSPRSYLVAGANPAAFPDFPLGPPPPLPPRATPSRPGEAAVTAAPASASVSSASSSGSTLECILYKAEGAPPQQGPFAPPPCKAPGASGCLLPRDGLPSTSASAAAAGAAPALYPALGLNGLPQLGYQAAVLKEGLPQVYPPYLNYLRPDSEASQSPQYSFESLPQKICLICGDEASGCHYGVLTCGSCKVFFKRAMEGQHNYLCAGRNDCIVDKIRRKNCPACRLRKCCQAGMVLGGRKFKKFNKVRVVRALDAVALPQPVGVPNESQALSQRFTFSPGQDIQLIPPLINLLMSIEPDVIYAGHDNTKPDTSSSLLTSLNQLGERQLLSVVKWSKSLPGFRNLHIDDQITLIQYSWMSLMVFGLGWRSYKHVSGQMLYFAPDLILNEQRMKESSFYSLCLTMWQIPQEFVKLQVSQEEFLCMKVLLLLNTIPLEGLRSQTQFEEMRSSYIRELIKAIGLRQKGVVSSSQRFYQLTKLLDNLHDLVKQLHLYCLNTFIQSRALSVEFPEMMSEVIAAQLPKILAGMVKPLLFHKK
How it was run: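 Reporter assay, GripTite PR-UAS-bla HEK 293T cells: 16 hr exposure to DMSO-dissolved compounds at 37C, 5% CO2, in steroid-depleted (2% charcoal-stripped FBS) medium; beta-lactamase measured by FRET fluorescence.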

[3] = biological target: Progesterone receptor (Homo sapiens) (UniProt P06401); test: qHTS assay to identify small molecule antagonists of the progesterone receptor (PR) signaling pathway (AID 1346795; active = well fitted inhibition curve with a large enough effect in the signal ratio in the repeat runs, not every such curve was filed as active; the % refers to the signal ratio; note: potency is the fitted concentration of half-maximal effect)
How it was run: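 Stimulus R5020 at 1 nM final; cells HEK293T PR-UAS-bla; medium with 2% charcoal-stripped FBS; compound exposure 16 hr at 37C, 5% CO2; detection by FRET beta-lactamase substrate, 2 hr, room temperature.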

[4] = qHTS assay to identify small molecule antagonists of the TGF-beta/Smad signaling pathway - cell viability counter screen (AID 1346824); note: nearly all actives have a fitted effect of over 50% in size
How it was run: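 SBE-bla HEK 293T cells, incubated overnight, then compound plus 0.25 ng/mL TGF-beta1 (stock added) for 5 hr at 37 C. Viability was read in the same wells by CellTiter-Glo luminescence after 30 min at room temperature.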

[5] = qHTS assay to identify small molecule agonists of the TGF-beta/Smad signaling pathway - cell viability counter screen (AID 1346829); note: top concentration of the series differs between compounds; nearly all actives have a fitted effect of over 45% in size
How it was run: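 After overnight seating at 37 C and 5% CO2, reporter cells got compounds for 5 hr and FRET substrate for 2 hr; cell viability then came from CellTiter-Glo luminescence.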

[6] = qHTS assay to identify small molecule agonists of the TGF-beta/Smad signaling pathway (AID 1346859; active = well fitted activation curve with a large enough effect in the signal ratio in the repeat runs, not every such curve was filed as active; the % refers to the signal ratio; note: series mostly up to about 77 µM)
How it was run: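 Screening used HEK 293T SBE-bla cells at 4,000/well. Test agents: 5 hr, 37 C. Detection: FRET substrate, 2 hr RT, then excitation 405 nm with emissions at 460 and 530 nm.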

[7] = biological target: Thyrotropin-releasing hormone receptor (Homo sapiens) (UniProt P34981); test: qHTS assay to identify small molecule antagonists of the thyrotropin-releasing hormone receptor (TRHR) signaling pathway (AID 1346877; active = well fitted inhibition curve with a large enough effect in the repeat runs, not every such curve was filed as active; note: series mostly up to about 51 µM)
Thyrotropin-releasing hormone receptor (Homo sapiens), sequence (P34981 whole entry, looked up): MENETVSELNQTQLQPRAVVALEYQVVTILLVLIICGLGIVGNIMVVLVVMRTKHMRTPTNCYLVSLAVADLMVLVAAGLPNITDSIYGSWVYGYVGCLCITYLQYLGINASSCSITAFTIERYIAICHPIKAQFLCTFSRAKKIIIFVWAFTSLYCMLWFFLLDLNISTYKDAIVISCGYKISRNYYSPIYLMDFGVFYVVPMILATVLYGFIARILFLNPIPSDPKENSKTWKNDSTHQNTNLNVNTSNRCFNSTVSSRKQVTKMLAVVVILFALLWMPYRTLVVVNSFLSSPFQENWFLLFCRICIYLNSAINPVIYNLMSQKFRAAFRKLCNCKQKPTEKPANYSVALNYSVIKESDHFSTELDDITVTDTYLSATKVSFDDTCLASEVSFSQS
How it was run: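 HEK293/TRHR cells, 18 h, 37 °C; Ca2+ dye 2 h; cpd 5 min RT; TRH 1 nM final; fluorescence read 3 min, 1 s intervals; 15 concs, triplicate.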

[8] = biological target: Thyrotropin-releasing hormone receptor (Homo sapiens) (UniProt P34981); test: qHTS assay to identify small molecule agonists of the thyrotropin-releasing hormone receptor (TRHR) signaling pathway (AID 1346891; calls by dose curve; note: series mostly up to about 58 µM)
How it was run: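 Readout was intracellular calcium fluorescence in TRHR-Hek293 cells. Cells were incubated 18 h, dye-loaded 2 h at 37 °C, and treated with compound in agonist mode.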

[9] = Caspase-3/7 induction in HepG2 cells by small molecules, qHTS assay (AID 1346978); note: nearly all actives have a fitted effect of over 15% in size
How it was run: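 Wild-type HepG2 cells, 2,000/well, settled 5 hr at 37 C and 5% CO2, then compound-treated for 17 hr; caspase-3/7 activity read by luminescent Caspase-Glo 3/7 after 30 min at room temperature.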

[10] = Caspase-3/7 induction in CHO-K1 cells by small molecules, qHTS cell viability counter screen (AID 1346979); note: nearly all actives have a fitted effect of over 35% in size; note: potency is the fitted concentration of half-maximal effect
How it was run: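 Following a 5hr settling period, CHO-K1 cells at 1,500 per well received DMSO-dissolved compounds. Cell viability was quantified 16hr later by CellTiter-Fluor fluorescence, measured after 1hr with reagent at 37C.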

[11] = Caspase-3/7 induction in CHO-K1 cells by small molecules, qHTS assay (AID 1346980); note: nearly all actives have a fitted effect of over 15% in size
How it was run: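 Wild-type CHO-K1 cells exposed to compounds for 17hr at 37 C, 5% CO2. Caspase-3/7 activity then measured by Caspase-Glo 3/7 luminescence after 30min at room temperature.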

[12] = biological target: Nuclear receptor subfamily 1 group I member 2 (Homo sapiens) (UniProt O75469); test: Human pregnane X receptor (PXR) small molecule agonists, qHTS assay (AID 1346982); note: nearly all actives have a fitted effect of over 35% in size; note: potency is the fitted concentration of half-maximal effect
Nuclear receptor subfamily 1 group I member 2 (Homo sapiens), sequence (O75469 whole entry, looked up): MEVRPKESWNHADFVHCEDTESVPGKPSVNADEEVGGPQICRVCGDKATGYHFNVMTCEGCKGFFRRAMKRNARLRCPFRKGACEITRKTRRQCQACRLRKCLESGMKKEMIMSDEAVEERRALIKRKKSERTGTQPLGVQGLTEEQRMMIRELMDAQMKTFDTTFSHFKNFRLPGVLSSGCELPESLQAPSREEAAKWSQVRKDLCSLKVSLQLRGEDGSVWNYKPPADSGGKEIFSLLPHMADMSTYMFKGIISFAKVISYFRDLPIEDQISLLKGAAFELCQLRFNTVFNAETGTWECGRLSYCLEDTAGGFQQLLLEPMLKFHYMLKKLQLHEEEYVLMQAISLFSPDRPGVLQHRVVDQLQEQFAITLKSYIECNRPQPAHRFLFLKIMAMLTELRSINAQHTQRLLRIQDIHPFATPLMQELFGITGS
How it was run: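 HepG2 PXR-Luc reporter line, 5% charcoal-stripped FBS; 5 hr pre-incubation, compound (DMSO) 24 hr at 37 C/5% CO2; ONE-Glo 30 min RT; luminescence read-out.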

[13] = biological target: Nuclear receptor subfamily 1 group I member 2 (Homo sapiens) (UniProt O75469); test: CYP3A4 induction through human pregnane X receptor (PXR) by small molecules, qHTS assay (AID 1346984); note: nearly all actives have a fitted effect of over 40% in size; note: potency is the fitted concentration of half-maximal effect
How it was run: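 HepG2-derived DPX-2 line carrying PXR plus a CYP3A4-promoter luciferase reporter; cells plated 5 hr, compound-exposed 24 hr at 37C. CYP3A4 activity probed with 3uM (final) Luciferin-IPA for 3hr, then luciferase read after One-Glo.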

[14] = biological target: Nuclear receptor subfamily 1 group I member 2 (Homo sapiens) (UniProt O75469); test: Human pregnane X receptor (PXR) activation by small molecules, qHTS assay (AID 1346985); note: nearly all actives have a fitted effect of over 40% in size; note: potency is the fitted concentration of half-maximal effect
How it was run: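 DPX-2 cells (HepG2 co-transfected with a PXR response element and a CYP3A4-promoter luciferase construct) were seeded at 2,000 per well, rested 5 hr at 37C, then exposed to DMSO-dissolved compounds for 24 hr. Activation was read as luciferase luminescence.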

[15] = biological target: Cytochrome P450 2D6 (Homo sapiens) (UniProt P10635); test: Cytochrome P450 Family 2 Subfamily D Member 6 (CYP2D6) small molecule antagonists: luciferase reporter qHTS assay (AID 1671196); note: nearly all actives have a fitted effect of over 50% in size; note: potency is the fitted concentration of half-maximal effect
Cytochrome P450 2D6 (Homo sapiens), sequence (P10635 whole entry, looked up): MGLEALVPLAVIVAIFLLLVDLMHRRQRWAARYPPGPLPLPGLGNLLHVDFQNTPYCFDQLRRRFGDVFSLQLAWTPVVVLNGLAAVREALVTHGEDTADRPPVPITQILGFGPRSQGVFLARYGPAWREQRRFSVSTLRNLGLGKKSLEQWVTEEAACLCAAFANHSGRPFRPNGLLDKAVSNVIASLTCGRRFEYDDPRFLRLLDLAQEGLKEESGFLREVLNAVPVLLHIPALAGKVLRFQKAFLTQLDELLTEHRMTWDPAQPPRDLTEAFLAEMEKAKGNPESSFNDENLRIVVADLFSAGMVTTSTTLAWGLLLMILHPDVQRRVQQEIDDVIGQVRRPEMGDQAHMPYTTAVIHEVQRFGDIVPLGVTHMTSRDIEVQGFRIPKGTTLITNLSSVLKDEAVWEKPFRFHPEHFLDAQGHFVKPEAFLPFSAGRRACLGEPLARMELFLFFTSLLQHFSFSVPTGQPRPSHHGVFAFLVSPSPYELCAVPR
How it was run: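 Luminogenic proluciferin substrate, CYP2D6 enzyme; 10 min RT preincubation with compound, NADPH regeneration system added, 1 h RT. Stop/detection reagent, 20 min RT, luminescence read (RLU). Signal proportional to CYP activity.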

[16] = qHTS assay to identify small molecule agonists of the progesterone receptor (PR) signaling pathway - cell viability counter screen (AID 1346799; calls by dose curve; note: nearly all actives have a fitted effect of over 45% in size; note: potency is the fitted concentration of half-maximal effect)
How it was run: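 Multiplexed viability read: CellTiter-Glo luminescence, 30 min RT, following LiveBLAzer FRET measurement on PR-UAS-bla HEK293T cells exposed to compounds 16 hr.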

[17] = Human pregnane X receptor (PXR) small molecule agonists, qHTS cell viability counter screen (AID 1346977); note: nearly all actives have a fitted effect of over 50% in size; note: potency is the fitted concentration of half-maximal effect
How it was run: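 In each well, the PXR reporter HepG2 line was checked for viability: CellTiter-Fluor reagent added 23hr post-dosing, fluorescence read after 1hr incubation at 37C.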

[18] = Caspase-3/7 induction in HepG2 cells by small molecules, qHTS cell viability counter screen (AID 1346981); note: nearly all actives have a fitted effect of over 30% in size; note: potency is the fitted concentration of half-maximal effect
How it was run: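 Fluorescence read-out of live-cell protease activity (CellTiter-Fluor) after 1 hr with reagent. This was measured in the same wells as the caspase-3/7 luminescence, on HepG2 cells exposed to DMSO-dissolved compounds for 16 hr at 37 C.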

[19] = qHTS assay to identify small molecule antagonists of the progesterone receptor (PR) signaling pathway - cell viability counter screen (AID 1346798); note: nearly all actives have a fitted effect of over 50% in size; note: potency is the fitted concentration of half-maximal effect
How it was run: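 In the same plates used for the beta-lactamase readout, cell viability of compound- and R5020-treated PR-UAS-bla HEK293T cells (16 hr, 37C) was assessed by CellTiter-Glo luminescence.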

[20] = biological target: Nuclear receptor subfamily 1 group I member 2 (Rattus norvegicus) (UniProt Q9R1A7); test: Rat pregnane X receptor (rPXR) activation by small molecules, qHTS assay (AID 1346983); settings: rPXR luciferase reporter cells, One-Glo luminescence, 24 h; max activation: hits give high values; note: nearly all actives have a fitted effect of over 20% in size
Nuclear receptor subfamily 1 group I member 2 (Rattus norvegicus), sequence (Q9R1A7 whole entry, looked up): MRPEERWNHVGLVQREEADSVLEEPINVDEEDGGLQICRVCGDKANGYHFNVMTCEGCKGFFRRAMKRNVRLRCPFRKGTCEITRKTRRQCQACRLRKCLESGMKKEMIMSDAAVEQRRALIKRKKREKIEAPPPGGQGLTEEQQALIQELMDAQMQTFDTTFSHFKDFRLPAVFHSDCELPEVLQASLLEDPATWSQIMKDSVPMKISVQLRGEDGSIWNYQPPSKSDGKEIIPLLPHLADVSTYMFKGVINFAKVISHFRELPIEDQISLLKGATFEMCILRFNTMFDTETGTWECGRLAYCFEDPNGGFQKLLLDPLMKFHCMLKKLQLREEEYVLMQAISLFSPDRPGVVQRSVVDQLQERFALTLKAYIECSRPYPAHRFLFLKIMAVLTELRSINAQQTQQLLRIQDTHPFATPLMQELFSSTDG
How it was run: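 Cell-based rPXR activation assay: rPXR cells, 2,000 per well, rested 5hr at 37 C, then exposed to compounds in DMSO for 24 hr at 37 C. Luciferase activity read by One-Glo luminescence after 30 min at room temperature.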

Structure (SMILES) | Potency [1] | Potency [2] | Potency [3] | outcome [4] | outcome [5] | outcome [6] | outcome [7] | Potency [8] | Potency [9] | Potency [10] | outcome [11] | Potency [12] | Potency [13] | Potency [14] | Potency [15] | Potency [16] | Potency [17] | Potency [18] | Potency [19] | max activation [20]
COCCOC(=O)C1=C(C)NC(C)=C(C(=O)OC/C=C/c2ccccc2)C1c1cccc([N+](=O)[O-])c1 (centres undefined) | inactive | inactive | 4.22 µM (active) | inactive | inactive | inactive | inactive | inactive | inactive | 26.6 µM (active) | inactive | 10.6 µM (active) | 1.58 µM (active) | 1.58 µM (active) | 21.9 µM (active) |  |  |  |  | 
O=C(O)c1ccccc1NCCc1ccccc1 | inactive | inactive | inactive | inactive |  | inactive | inactive |  |  | inactive | inactive | 23.7 µM (active) |  |  |  | inactive | inactive | inactive |  | 
Cc1ccc(S)cc1 | inactive | inactive | inactive | inactive | inactive |  | inactive | inactive |  | inactive | inactive | inactive |  |  | inactive |  | inactive |  | inactive | 
COc1cc2c(cc1OC)-c1cc(=Nc3c(C)cc(C)cc3C)n(C)c(=O)n1CC2 | inactive | inactive | 26.6 µM (active) | inactive | inactive | inactive | inactive | inactive | inactive | 29.8 µM (active) | inactive | 9.44 µM (active) | inactive | 6.31 µM (active) | 13.8 µM (active) |  | inactive |  |  | 
CCCCC/C(=C\c1ccccc1)CO | inactive | inactive |  | inactive | inactive | inactive | inactive | inactive |  |  | inactive | inactive |  |  |  | inactive | inactive | inactive | inactive | 
Oc1cc(O)c(Cl)cc1Cl | inactive | inactive | 49.7 µM (active) | inactive |  |  |  |  | inactive | inactive | inactive |  |  |  |  |  | inactive |  | inactive | 
CCOC(=O)/C=C/C(=O)O | inactive | inactive | inactive | inactive |  |  | inactive | inactive | inactive | inactive | inactive | inactive |  |  |  | inactive | inactive | inactive |  | 
CNCCCC1c2ccccc2C=Cc2ccccc21 | inactive | inactive |  | inactive | inactive | inactive | inactive | inactive |  | 26.6 µM (active) | inactive |  | 3.55 µM (active) |  | 4.9 µM (active) | 10.6 µM (active) | 29.8 µM (active) |  | 21.1 µM (active) | -3.85%
Fc1c(F)c(F)c(Br)c(F)c1F | inactive | inactive | inactive | inactive | inactive | inactive | inactive | inactive |  | inactive | inactive | inactive |  |  | inactive | inactive |  | inactive |  | 
Cc1cnc(C)c(C)n1 | inactive | inactive | inactive | inactive | inactive |  |  |  | inactive | inactive | inactive | inactive |  |  | inactive | 28.6 µM (active) | inactive | inactive |  | 
Cc1c(C(=O)NN2CCCCC2)nn(-c2ccc(Cl)cc2Cl)c1-c1ccc(Cl)cc1 | inactive | inactive | 11.9 µM (active) | inactive |  |  |  |  |  | 26.6 µM (active) | inactive |  | inactive | inactive | inactive |  |  |  |  | -8.23%
CN1CCN(CCCN2c3ccccc3Sc3ccc(S(=O)(=O)N(C)C)cc32)CC1 | inactive | inactive |  | inactive | inactive | inactive | inactive | inactive |  | 26.6 µM (active) | inactive |  |  | inactive | 15.5 µM (active) | 6.68 µM (active) | 26.6 µM (active) | 29.8 µM (active) | 13.3 µM (active) | 4.5%
CC1CC(O)CC(C)(C)C1 (centres undefined) | inactive | inactive | inactive | inactive | inactive |  | inactive | inactive | inactive | inactive | inactive | inactive | inactive | inactive | inactive |  | inactive |  |  | -0.957%
Cc1ccnc2ccccc12 | inactive | inactive | inactive | inactive | inactive | inactive | inactive | inactive | inactive | inactive | inactive | inactive |  |  |  | inactive | inactive |  |  | 
